Source: the supplement of paper PMC10338343
± gives the standard deviation.

Assays:
[1] = system: MILI (PIWIL2) piRISC loaded with L1MC piRNA (26 nt); test: pre-steady-state target cleavage rate (min^-1); guide: L1MC piRNA 5'p-UAACUAAAUACUAUGCAAGCUGUAGG; higher = faster piRNA-guided slicing of the target; details: auxiliary factor: 500 nM mouse GTSF1
Outline: (§1)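 In Cleave-'n-Seq, a transcribed, DNA-blocked target RNA library (0.1 nM) was combined with 1 nM active affinity-purified piRISC bearing one synthetic guide, with or without 500 nM GTSF1 partner protein. Reactions ran in HEPES–potassium acetate buffer at 33 °C for 0–8 or 0–960 min. Uncleaved targets were sequenced and normalised to depth and to weakly complementary targets, three trials were pooled, and k3 was capped at 0.0001 min^-1. The pre-steady-state cleavage rate was obtained by fitting a burst-and-steady-state model.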

[2] = system: EfPiwi piRISC loaded with L1MC piRNA (26 nt); test: pre-steady-state target cleavage rate (min^-1); auxiliary factor: 500 nM Ephydatia muelleri Gtsf1; guide: L1MC piRNA 5'p-UAACUAAAUACUAUGCAAGCUGUAGG; MIWI and MILI are mouse PIWI proteins and EfPiwi is from a freshwater sponge; tags in brackets are library labels; higher = faster piRNA-guided slicing of the target
Outline: as §1

Sequence | pre-steady-state target cleavage rate [1] | pre-steady-state target cleavage rate [2]
UCCUGCUACAGCUUGGAUAGUAUUUAGAAA | 0.0121 ± 0.0049 | 0.00242 ± 0.0021
UCCUGCUACAGCUUGCAUAGUAAAUAGUUA | 0.17 ± 0.027 | 0.00532 ± 0.0029
UCCUCCUACUGCUUGCAUAGUAUUUACUUA | 0.0701 ± 0.013 | 0.00299 ± 0.0029
UCCUCCUACAGCUUGCAUAGUAUAUACUUA | 0.0976 ± 0.028 | 0.00304 ± 0.0025
UCCUGGAACAGCUUGCAUAGUAUUUCAGUUA | 0.131 ± 0.028 | 0.00308 ± 0.0026
UCCUGGUACAGCUUGCAUAGUUAUUAGUAA | 0.01 ± 0.0044 | 0.00807 ± 0.0043
UCCUCCAACAGCUUGCAUAGUAUUUAGAAA | 0.147 ± 0.023 | 0.00461 ± 0.0019
UCCUGCUACAGCAUCCAUAGUAUUUAGUUA | 0.195 ± 0.047 | 0.00233 ± 0.0017
UCCUGGAUGAGCUUGCAUAGUAUUUAUUA | 0.0142 ± 0.0067 | 0.00268 ± 0.0022
UCCUGGUACAGCUUGCAUAGUAUUAAGAAA | 0.0213 ± 0.0097 | 0.00387 ± 0.0017
UCCUGGAUGAGCUUGCAUAGUAUUUAAUUA | 0.0516 ± 0.014 | 0.00294 ± 0.0025
UCCUGCUACAGCUUGCAUAGAAUUUAGUAA | 0.237 ± 0.062 | 0.00358 ± 0.0016
UCCUGGAUGAGCUUGCAUAGUAAAUAGUUA | 0.114 ± 0.015 | 0.00329 ± 0.0025
UCCUGCUUGUGCUUGCAUAGUAUUUAGAAA | 0.0115 ± 0.0056 | 0.00373 ± 0.0022
UCCUGGAUGUGCUUGCAUAGUAUUUGAGUUA | 0.123 ± 0.024 | 0.0118 ± 0.0069
UCCUGGAACAGCUUGCGAUAGUAUUUAGUUA | 0.00418 ± 0.0033 | 0.00523 ± 0.0018
UCCUGCUACAGCUUGCAUUGUAUUUAGAAA | 0.111 ± 0.03 | 0.00474 ± 0.0017
UCCUGCUACAGCUUGCAUAGAUUUUACAAA | 0.00852 ± 0.0044 | 0.00292 ± 0.0018
UCCUCCUAGUGCUUGCAUAGUAUUUAGAAA | 0.0113 ± 0.0046 | 0.00361 ± 0.0021
UCCUCCUACAGCAUGCAUAGUAUUUAGAAA | 0.211 ± 0.03 | 0.00473 ± 0.002

Sequence | pre-steady-state target cleavage rate [1] | pre-steady-state target cleavage rate [2]
UCCUGGUACUGCUUGCAUAGUAUUUACAAA | 0.00977 ± 0.0049 | 0.00278 ± 0.0027
UCCUCCUACAGCUUGCAUACUAUUUAGAAA | 0.136 ± 0.043 | 0.00366 ± 0.0019
UCCUGCUACAGCUUGCAUAGUAAUAAGUUA | 0.238 ± 0.03 | 0.0044 ± 0.002
UCCUCCUUCAGCUUGCAUAGUAUUUACAAA | 0.13 ± 0.029 | 0.00379 ± 0.0027
UCCUGCUACAGCUUGCAUAGUUUUUAGUAA | 0.0393 ± 0.011 | 0.00424 ± 0.0013
UCCUGGAACAGCUUGCAUAGUAUUUUCAAA | 0.0774 ± 0.018 | 0.00233 ± 0.0023
UCCUGGUACUGCUUGCAUAGUAUAUAGUUA | 0.168 ± 0.044 | 0.01 ± 0.0048
UCCUGCUACAGCUUGCAUAGUAUUUGUUA | 0.124 ± 0.028 | 0.00505 ± 0.002
UCCUGGAACUCGUUGCAUAGUAUUUAGAAA | 0.136 ± 0.021 | 0.00502 ± 0.004
UCCUGGUACAGCUUGCAUAGUAUUAAGUAA | 0.128 ± 0.035 | 0.0031 ± 0.0028
UCCUGGAACAGCUUGCAUAGUAUUUUCAUA | 0.0434 ± 0.013 | 0.00388 ± 0.002
UCCUCCUAGAGCUUGCAUAGUUUUUAGUUA | 0.0719 ± 0.011 | 0.00428 ± 0.0017
UCCUGCUACAGCUUGCAUAGUAUAAUCAAA | 0.0335 ± 0.013 | 0.00391 ± 0.0037
UCCUGCUACAGCUUGCAUAGUAUUUAGAUA | 0.15 ± 0.029 | 0.00539 ± 0.0023
UCCUGCUACAGCUUGCUUAGUAUUAAGUUA | 0.179 ± 0.026 | 0.00988 ± 0.0037
UCCUCCUAGAGCUUGCAUAGUAUUUACUUA | 0.146 ± 0.03 | 0.00356 ± 0.0033
UCCUCCUACAGCUUGCAUAGUAUUAGUUA | 0.273 ± 0.024 | 0.00402 ± 0.0027
UCCUGGAUCAGCUUGCAUUGUAUUUAGUAA | 0.144 ± 0.014 | 0.00441 ± 0.0018
UCCUCCUACAGCUUGCAUAGUUAUUAGUAA | 0.031 ± 0.011 | 0.00524 ± 0.0028
UCCUGCUUCAGCUUGCAUAGUAUUUAGAAA | 0.195 ± 0.037 | 0.00434 ± 0.0021

Sequence | pre-steady-state target cleavage rate [1] | pre-steady-state target cleavage rate [2]
UCCUGGAUCAGCUUGGAUAGUAUUUAGAAA | 0.0109 ± 0.0051 | 0.00249 ± 0.0024
UCCUGCUACAGCUUGCAUAGAUUUUAGUAA | 0.0161 ± 0.0046 | 0.0033 ± 0.0022
UCCUGCUACAGCUUGCAUAGUAUUUCGUUA | 0.132 ± 0.033 | 0.00379 ± 0.0018
UCCUGGAUCAGCUUGCAUACUAUUUAGUAA | 0.0386 ± 0.0077 | 0.00398 ± 0.0023
UCCUGCAACAGCUUGCAUAGUAUUUUCAAA | 0.104 ± 0.027 | 0.00269 ± 0.0017
UCCUCCUAGAGCUUGCAUACUAUUUAGUUA | 0.101 ± 0.018 | 0.00855 ± 0.0026
UCCUGGUACAGCUUGCACUAGUAUUUAGUUA | 0.109 ± 0.027 | 0.00323 ± 0.0029
UCCUCCAUGAGCUUGCAUAGUAUUUACAAA | 0.0266 ± 0.0095 | 0.00312 ± 0.0024
UCCUCCUACAGCUUGCAUAGUUAUUAGUUA | 0.0492 ± 0.015 | 0.0094 ± 0.0036
UCCUCCUACAGCUUGGAUAGUAUUUACUUA | 0.0993 ± 0.024 | 0.00254 ± 0.0019
UCCUGGAUCAGCUUGCAUAGGAUUUAGUUA | 0.0049 ± 0.0037 | 0.0025 ± 0.0024
UCCUCCUACAGCUUGCAUAGAAUUUUGUUA | 0.0525 ± 0.013 | 0.00325 ± 0.0016
UCCUCCUACAGCUUGCAUAGUAUUUUCAAA | 0.232 ± 0.044 | 0.00383 ± 0.0027
UCCUCCUACAGCUUGCAUAGUAUUUAGGUA | 0.152 ± 0.045 | 0.00476 ± 0.0017
UCCUGCAUGAGCUUGCAUAGUAUUUACAAA | 0.0926 ± 0.026 | 0.00266 ± 0.0017
UCCUCCUACAGCUUGCAUAGUAUUUUCUUA | 0.126 ± 0.027 | 0.00493 ± 0.003
UCCUGCUACAGCUUGCAAUAGUAUUUAGUUA | 0.0355 ± 0.0093 | 0.006 ± 0.0018
UCCUCCUACAGCUUGCAUUGUAUUAAGUUA | 0.132 ± 0.023 | 0.00681 ± 0.0032
UCCUGCUUGUGCUUGCAUAGUAUUUAGUAA | 0.0582 ± 0.015 | 0.00475 ± 0.0026
UCCUGCUACUGCUUCCAUAGUAUUUAGUUA | 0.0453 ± 0.014 | 0.00205 ± 0.0016
